High-throughput results: PubChem, Paczesny and Yang Labs, IUPUI and University of Michigan
Shown is part of a subset that was picked to be rich in hits.
ST2 inh – blocks human ST2 binding to IL-33 | Q01638 | AlphaLISA ST2-Fc/biotin-IL-33 interaction, 1 h | inhibition, % for hits at 17 µM | 2.3% of 78,000 active | AID 1259354; in the data active = inhibition above about 30%
Target sequence (Q01638 whole entry, looked up): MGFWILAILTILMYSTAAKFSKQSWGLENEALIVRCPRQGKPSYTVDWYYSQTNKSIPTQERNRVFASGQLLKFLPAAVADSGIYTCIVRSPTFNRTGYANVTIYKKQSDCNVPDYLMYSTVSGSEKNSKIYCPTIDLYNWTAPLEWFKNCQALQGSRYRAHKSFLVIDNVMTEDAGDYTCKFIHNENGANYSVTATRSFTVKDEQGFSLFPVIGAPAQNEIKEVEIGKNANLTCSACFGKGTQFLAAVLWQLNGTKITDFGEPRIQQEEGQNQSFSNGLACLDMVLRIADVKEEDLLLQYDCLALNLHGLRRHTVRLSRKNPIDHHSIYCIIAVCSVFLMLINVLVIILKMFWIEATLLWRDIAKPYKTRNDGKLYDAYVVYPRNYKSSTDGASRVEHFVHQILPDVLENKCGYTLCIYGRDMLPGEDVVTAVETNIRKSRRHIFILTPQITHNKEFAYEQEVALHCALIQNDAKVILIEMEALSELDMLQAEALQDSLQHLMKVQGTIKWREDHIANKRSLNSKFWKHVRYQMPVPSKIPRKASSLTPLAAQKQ
* hit, by the source's call; i = inactive; ! = not active in a repeat.

SMILES	ST2 inh
Cn1cc(S(=O)(=O)CC(=O)Nc2nc3ccccc3s2)c2ccccc21	i
COc1ccc(Nc2cc(C)nc(Nc3ccc(NC(=O)c4ccc(C(F)(F)F)cc4)cc3)n2)cc1	i
O=C(O)C1CCCCC1C(=O)Nc1cccc(F)c1 (configuration not stated)	i
CCCCn1cnc2c(cnn2-c2ccc(F)cc2)c1=O	i
Cc1cccc2[nH]c(CN(C)C(=O)c3cc(COc4ccccc4)[nH]n3)nc12	i
CN(Cc1ccccc1)Cc1ccccc1	i
CC(=O)NC1=NN(C(C)=O)C(C)(c2ccc3c(c2)OCO3)S1 (configuration not stated)	i
COc1cc(NC(=O)[C@@H]2C[C@@H]2c2ccccc2)c(OC)cc1Cl	i
Cc1ccc(C(=O)Nc2ccc3c(c2)OCO3)cc1	30%*!
CC1=C(C(N)=O)C(c2sccc2C)n2ncnc2N1 (configuration not stated)	i
CC1=CC(C)(C)N(C(=O)CN2C(=O)c3cccc([N+](=O)[O-])c3C2=O)c2ccccc21	32%*
Oc1oc(-c2ccccc2)nc1C=Nc1ccc(Br)cc1Br	i
CC(C)NC(=O)CN1CCN(Cc2nc(Cc3cccc(F)c3)no2)CC1	i
CCN(CC)CCCNC(=O)CN1C(=O)C2CCCCN2c2ccc(C(=O)N(C)C)cc21 (configuration not stated)	i
CCOc1ccc(NC(=O)C(c2ccccc2)c2ccccc2)cc1	i
CC(CCc1ccccc1)NC(=O)CSc1nc(-c2ccc3c(c2)OCO3)nc2cc(=O)[nH]n12 (configuration not stated)	i
NC(CO)C(O)c1ccc([N+](=O)[O-])cc1 (configuration not stated)	i
CCOc1cccc(C(Nc2ccccn2)c2ccc3ccc(C)nc3c2O)c1O (configuration not stated)	i
Cc1cc(=O)[nH]c(NCCNC2CCC3(CCNCC3)CC2)n1	i
COc1ccc(N=Cc2ccc(Br)c([N+](=O)[O-])c2)cc1	38%*
CCOc1ccc(N2C(=O)S/C(=C\c3ccc(OC)cc3)C2=O)cc1	i
COc1ccc(OC)c(S(=O)(=O)Nc2cccc(SC)c2)c1	i
CC(C)(C)c1ccc(-c2cc(C[C@H]3CNCC[C@H]3CC(=O)NCc3ccccc3)no2)cc1	i
O=S(=O)(Nc1ccc(F)c(Cl)c1)c1cccs1	i
O=c1c2c3c(sc2nc2c4ccccc4c(Cl)nn12)CCCC3	i
SMILES	ST2 inh
CCOc1ccc(S(=O)(=O)N=C2C=C(Nc3ccc(O)cc3)C(=O)c3ccccc32)cc1	84%*
Cc1ccc(-c2ccnc(NC3CC(=O)N(CC(C)(C)C)C3)n2)c(C)n1 (configuration not stated)	i
O=C(NCc1ccccc1)c1ccccc1-c1nc2ccccc2[nH]1	i
O=C(O)C[C@@H]1CCN(C(=O)Cc2cccs2)C[C@@H]1CCN1CCOCC1	54%*
CC1(C)OC2c3ccccc3OC3(C)CCC1CC23 (configuration not stated)	i
CCCOCCOC(=O)C1=C(C)NC2=C(C(=O)C(C(=O)OC)C(C)C2)C1c1ccc(F)cc1 (configuration not stated)	i
COc1cc(C=C2C(=O)c3ccccc3C2=O)ccc1OCC(=O)Nc1ccc(F)cc1	i
Cc1ncc(CN2CCCC2C(=O)Nc2ccc(-c3nc4ccccc4o3)cc2)[nH]1 (configuration not stated)	i
CN1CCN(C(=O)CN2CCCCCCC2)CC1C(=O)O (configuration not stated)	i
Cc1cccc(C(=O)n2nc(C)c(Sc3ccc([N+](=O)[O-])cc3)c2C)c1	30%*
Cc1ccccc1C1=N/C(=C\c2ccco2)C(=O)O1	44%*
CC(C)c1ccc(C(=O)Nc2ccccc2C(N)=O)cc1	i
COc1c(Br)cc(Br)cc1/C=C1\C(=O)N(c2ccccc2)N=C1C	i
O=C(Nc1ccccc1[N+](=O)[O-])C1=NN=CC1[N+](=O)[O-] (configuration not stated)	i
O=C1[C@@H]2C3c4ccccc4C(c4ccccc43)[C@@H]2C(=O)N1c1ccc(Cl)cn1	i
CN1CCCN(Cc2ccc(F)cc2)CC1	i
CCC(C)NC(=O)C1CCN(C(=O)c2ccccc2Cl)CC1 (configuration not stated)	i
Cc1ccsc1[C@@H]1CCN(Cc2sc(N)nc2Cl)C[C@H]1O	i
COCCCNc1nc2c(c(=O)n(C)c(=O)n2C)n1Cc1ccccc1F	i
O=C1N=c2ccc(Cl)cc2=C1c1sc(Nc2ccc(Cl)cc2)nc1O	44%*
CC(=O)c1[nH]c(C)c(C(=O)N2CC[C@@H](c3sccc3C)[C@H](O)C2)c1C	i
O=C(CN1CCCC1)N1CCCc2c1c(=O)oc1ccc(O)cc21	i
CC(=O)N[C@@H]1c2ccccc2C2(CCN(Cc3nc4ccccc4n3C)CC2)[C@H]1OCc1ccccc1	i
CC(=O)NC(C)c1nc2ccccc2n1Cc1c(F)cccc1Cl (configuration not stated)	i
Cc1ccc(C(=O)N[C@H]2CO[C@H]3[C@@H]2OC[C@@H]3n2nnnc2Oc2cccc(N(C)C)c2)cc1	81%*
SMILES	ST2 inh
CCOc1ccc(C2=C/C(=C\c3cccs3)C(=O)O2)cc1	31%*
O=[N+]([O-])c1ccc(C2SCCN2S(=O)(=O)c2ccc(I)cc2)cc1 (configuration not stated)	i
COc1cc(/C=C2\C(=O)N(c3ccccc3)N=C2C)cc(Br)c1O	i
CCN(Cc1ccncc1)C(=O)C(c1cccc(C)c1)N(C)C (configuration not stated)	i
COC(=O)[C@@H]1C[C@@H](N(C)C)CN1C(=O)c1cc(C)nc2c1cnn2C(C)C	i
CC(C)CCNC(=O)CCC1=NS(=O)(=O)c2ccccc2N1	i
CC1CC(C)CN(S(=O)(=O)c2ccc(C(=O)Nc3nc4ccc(F)cc4s3)cc2)C1 (configuration not stated)	i
COc1ccc(I)cc1S(=O)(=O)N1CCN(c2ccc(F)cc2)CC1	i
CC(C)(C)c1ccccc1OCC(O)CN1CCN(Cc2ccc3c(c2)OCO3)CC1 (configuration not stated)	97%*
O=C(NC1CCN(Cc2ccccc2)C1)c1cn(Cc2ccccc2Cl)nn1 (configuration not stated)	i
COc1ccccc1CNc1ccc([N+](=O)[O-])cn1	i
COc1cc(NC(=O)N[C@H]2CO[C@H]3[C@@H]2OC[C@@H]3Nc2nccc(-c3cccs3)n2)cc(OC)c1	i
Cn1ccnc1SCCNS(=O)(=O)NCc1ccccc1	31%*
O=C(O)CN=C(NS(=O)(=O)c1ccccc1)c1ccccc1	38%*
O=C(O)COc1ccc(Br)cc1C1C2=C(CCCC2=O)OC2=C1C(=O)CCC2	i
COc1ccc(NC(=O)c2cccc(Oc3ccc(C(F)(F)F)cc3[N+](=O)[O-])c2)cc1	i
CCOCCCn1c(=N)c(C(N)=O)cc2c(=O)n3ccccc3nc21	i
O=C(CN1C(=O)c2ccccc2C1=O)Nc1ccc(Br)cc1	34%*
Cc1ccc(N2C(=O)C(N3C(=O)c4ccccc4C3=O)C2c2ccc(N(C)C)cc2)cc1F (configuration not stated)	31%*!
COc1ccc(C(=O)Nc2sc3c(c2C(N)=O)CCCC3)cc1[N+](=O)[O-]	31%*
